{"source": "paper PMC7862700", "about": "“An all-to-all approach to the identification of sequence-specific readers for epigenetic DNA modifications on cytosine”", "assay_in_all_cases": "DAPPL (digital affinity profiling via proximity ligation, sequencing); 10 mM Tris-HCl pH 7.5, 50 mM NaCl, 1 mM DTT, 4% glycerol, room temperature, 30 min; GST-TFs on glutathione beads, 16-mer random dsDNA library, 0.1% formaldehyde crosslink after washing; high values mean tight binding", "key": {"FEV": {"biological_target": "T1, FEV (Homo sapiens, UniProt Q99581 1-238)", "T1 sequence": "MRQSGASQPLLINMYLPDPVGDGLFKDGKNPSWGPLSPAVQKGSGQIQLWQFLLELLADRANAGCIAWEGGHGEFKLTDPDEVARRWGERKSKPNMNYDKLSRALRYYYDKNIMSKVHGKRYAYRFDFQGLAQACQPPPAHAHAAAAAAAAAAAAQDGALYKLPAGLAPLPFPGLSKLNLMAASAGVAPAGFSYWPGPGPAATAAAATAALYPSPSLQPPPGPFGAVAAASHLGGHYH", "details": "protein: recombinant; tags: N-terminal GST; dsDNA, one strand shown", "procedure,_shortened": "(§1)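 Human transcription factors were made in yeast as GST fusions, captured on glutathione beads and barcoded with DNA. With a tag-only sample included, the pool was incubated with 200 nmole of a random double-stranded 16-mer DNA library in Tris/NaCl/DTT/glycerol buffer at room temperature for 30 min, then crosslinked with 0.1% formaldehyde after washing, ligated by proximity, amplified and sequenced. For binding signal, each hexamer's read frequency for a factor is divided by its frequency for the tag-only sample.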"}, "ETV5": {"biological_target": "ETV5 (Homo sapiens, UniProt P41161 1-510)", "sequence (P41161 whole entry)": "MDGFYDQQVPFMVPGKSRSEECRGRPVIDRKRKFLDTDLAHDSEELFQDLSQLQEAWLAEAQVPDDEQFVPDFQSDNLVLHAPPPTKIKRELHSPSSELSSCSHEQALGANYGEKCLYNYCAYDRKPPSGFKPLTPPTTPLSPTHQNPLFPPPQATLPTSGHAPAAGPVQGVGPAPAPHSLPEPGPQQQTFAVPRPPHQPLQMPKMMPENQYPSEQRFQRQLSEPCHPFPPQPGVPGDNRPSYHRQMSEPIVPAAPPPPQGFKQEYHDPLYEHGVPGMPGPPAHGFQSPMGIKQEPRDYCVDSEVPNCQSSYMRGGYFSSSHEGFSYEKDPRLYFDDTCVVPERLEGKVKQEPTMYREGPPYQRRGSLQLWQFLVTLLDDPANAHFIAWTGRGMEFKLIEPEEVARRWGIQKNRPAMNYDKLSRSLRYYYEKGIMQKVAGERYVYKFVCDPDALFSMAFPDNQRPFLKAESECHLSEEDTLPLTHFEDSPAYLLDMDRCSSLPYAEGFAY", "details": "protein: recombinant; tags: N-terminal GST; dsDNA, one strand shown", "procedure,_shortened": "as §1"}, "HSF1": {"biological_target": "HSF1 (Homo sapiens, UniProt Q00613 1-529)", "sequence (Q00613 whole entry)": "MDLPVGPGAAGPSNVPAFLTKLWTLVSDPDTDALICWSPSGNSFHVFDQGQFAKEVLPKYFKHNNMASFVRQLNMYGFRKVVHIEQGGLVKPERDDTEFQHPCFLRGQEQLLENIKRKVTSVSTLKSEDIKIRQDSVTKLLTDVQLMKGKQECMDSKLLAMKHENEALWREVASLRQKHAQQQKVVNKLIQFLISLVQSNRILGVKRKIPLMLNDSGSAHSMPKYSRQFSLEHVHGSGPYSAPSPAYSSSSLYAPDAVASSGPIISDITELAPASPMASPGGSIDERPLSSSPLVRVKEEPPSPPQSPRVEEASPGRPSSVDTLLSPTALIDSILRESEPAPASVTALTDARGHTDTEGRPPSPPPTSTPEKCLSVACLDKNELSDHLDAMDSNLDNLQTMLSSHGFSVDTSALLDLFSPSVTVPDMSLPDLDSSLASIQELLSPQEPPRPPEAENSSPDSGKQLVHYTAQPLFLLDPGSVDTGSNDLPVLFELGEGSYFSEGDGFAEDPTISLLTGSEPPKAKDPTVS", "details": "protein: recombinant; tags: N-terminal GST; chain copies: 3; dsDNA, one strand shown", "procedure,_shortened": "as §1"}, "SPIC": {"biological_target": "T2, SPIC (Homo sapiens, UniProt Q8N5J4 1-248)", "T2 sequence": "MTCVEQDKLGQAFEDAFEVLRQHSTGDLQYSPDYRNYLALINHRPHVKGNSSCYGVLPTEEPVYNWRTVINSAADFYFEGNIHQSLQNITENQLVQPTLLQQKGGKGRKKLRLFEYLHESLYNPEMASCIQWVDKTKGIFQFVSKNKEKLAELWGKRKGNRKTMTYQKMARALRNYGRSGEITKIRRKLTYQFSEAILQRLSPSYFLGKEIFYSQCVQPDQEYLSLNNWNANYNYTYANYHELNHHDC", "details": "protein: recombinant; tags: N-terminal GST; dsDNA, one strand shown", "procedure,_shortened": "as §1"}, "ELF4": {"biological_target": "ELF4 (Homo sapiens, UniProt Q99607 1-663)", "sequence (Q99607 whole entry)": "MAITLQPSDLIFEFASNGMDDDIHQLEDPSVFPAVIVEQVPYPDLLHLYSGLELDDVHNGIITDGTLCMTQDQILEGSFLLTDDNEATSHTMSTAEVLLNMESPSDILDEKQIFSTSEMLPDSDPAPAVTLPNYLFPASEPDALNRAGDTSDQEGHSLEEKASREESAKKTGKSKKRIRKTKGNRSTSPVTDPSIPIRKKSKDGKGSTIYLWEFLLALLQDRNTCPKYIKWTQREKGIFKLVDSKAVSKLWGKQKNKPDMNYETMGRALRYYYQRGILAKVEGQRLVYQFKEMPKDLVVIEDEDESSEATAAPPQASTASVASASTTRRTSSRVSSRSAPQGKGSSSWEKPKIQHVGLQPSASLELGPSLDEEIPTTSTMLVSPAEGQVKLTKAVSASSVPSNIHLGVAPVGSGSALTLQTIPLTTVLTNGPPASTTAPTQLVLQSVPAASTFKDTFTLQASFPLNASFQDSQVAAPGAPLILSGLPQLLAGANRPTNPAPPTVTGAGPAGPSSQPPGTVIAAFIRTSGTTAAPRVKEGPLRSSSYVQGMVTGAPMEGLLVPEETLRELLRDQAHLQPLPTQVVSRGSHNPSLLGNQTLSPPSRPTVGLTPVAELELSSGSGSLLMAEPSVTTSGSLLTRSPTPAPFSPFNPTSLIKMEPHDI", "details": "protein: recombinant; tags: N-terminal GST; dsDNA, one strand shown", "procedure,_shortened": "as §1"}, "ELK4": {"biological_target": "T3, ELK4 (Homo sapiens, UniProt P28324-2 1-405)", "T3 sequence": "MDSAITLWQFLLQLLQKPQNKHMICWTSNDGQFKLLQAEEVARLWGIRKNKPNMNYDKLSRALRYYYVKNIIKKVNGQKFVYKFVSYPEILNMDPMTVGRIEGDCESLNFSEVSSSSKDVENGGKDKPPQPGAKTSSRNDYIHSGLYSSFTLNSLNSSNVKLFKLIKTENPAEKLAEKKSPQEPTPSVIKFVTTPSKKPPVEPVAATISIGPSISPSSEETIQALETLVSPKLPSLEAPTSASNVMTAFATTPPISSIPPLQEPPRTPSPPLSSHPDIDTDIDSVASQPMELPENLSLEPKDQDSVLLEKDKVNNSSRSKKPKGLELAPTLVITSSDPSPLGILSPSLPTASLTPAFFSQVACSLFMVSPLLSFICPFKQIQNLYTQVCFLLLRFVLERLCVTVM", "details": "protein: recombinant; tags: N-terminal GST; dsDNA, one strand shown", "procedure,_shortened": "as §1"}, "ETV2": {"biological_target": "T4, ETV2 (Homo sapiens, UniProt O00321 1-342)", "T4 sequence": "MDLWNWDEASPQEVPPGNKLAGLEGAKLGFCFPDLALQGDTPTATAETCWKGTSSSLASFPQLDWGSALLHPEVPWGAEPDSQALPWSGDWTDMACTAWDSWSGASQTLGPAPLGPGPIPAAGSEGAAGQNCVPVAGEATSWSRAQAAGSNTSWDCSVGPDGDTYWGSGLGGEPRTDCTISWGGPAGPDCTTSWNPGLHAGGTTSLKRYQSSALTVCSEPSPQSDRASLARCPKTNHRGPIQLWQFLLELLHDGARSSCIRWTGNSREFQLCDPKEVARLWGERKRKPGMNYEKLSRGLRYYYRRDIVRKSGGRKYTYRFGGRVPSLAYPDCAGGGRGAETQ", "details": "protein: recombinant; tags: N-terminal GST; dsDNA, one strand shown", "procedure,_shortened": "as §1"}, "ELF3": {"biological_target": "T5, ELF3 (Homo sapiens, UniProt P78545 1-371)", "T5 sequence": "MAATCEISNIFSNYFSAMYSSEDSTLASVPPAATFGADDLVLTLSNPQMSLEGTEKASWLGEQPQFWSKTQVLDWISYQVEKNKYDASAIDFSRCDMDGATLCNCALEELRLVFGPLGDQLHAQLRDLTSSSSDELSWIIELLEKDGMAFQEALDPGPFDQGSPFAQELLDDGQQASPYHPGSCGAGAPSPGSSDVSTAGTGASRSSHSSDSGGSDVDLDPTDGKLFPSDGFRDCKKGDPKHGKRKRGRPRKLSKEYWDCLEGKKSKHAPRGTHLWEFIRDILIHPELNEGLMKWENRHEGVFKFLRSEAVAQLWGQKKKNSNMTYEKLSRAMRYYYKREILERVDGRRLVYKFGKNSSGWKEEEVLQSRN", "details": "protein: recombinant; tags: N-terminal GST; dsDNA, one strand shown", "procedure,_shortened": "as §1"}, "CRX": {"biological_target": "CRX (Homo sapiens, UniProt O43186 1-299)", "sequence (O43186 whole entry)": "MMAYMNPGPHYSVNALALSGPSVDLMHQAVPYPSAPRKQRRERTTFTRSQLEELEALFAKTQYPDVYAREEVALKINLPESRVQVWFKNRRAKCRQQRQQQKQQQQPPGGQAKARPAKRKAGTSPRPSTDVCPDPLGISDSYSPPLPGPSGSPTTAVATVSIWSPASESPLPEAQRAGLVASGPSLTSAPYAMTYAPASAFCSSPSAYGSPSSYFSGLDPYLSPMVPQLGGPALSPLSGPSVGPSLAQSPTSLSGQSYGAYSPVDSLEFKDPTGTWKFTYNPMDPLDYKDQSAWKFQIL", "details": "protein: recombinant; tags: N-terminal GST; dsDNA, one strand shown", "procedure,_shortened": "as §1"}, "ETV1": {"biological_target": "ETV1 (Homo sapiens, UniProt P50549 1-477)", "sequence (P50549 whole entry)": "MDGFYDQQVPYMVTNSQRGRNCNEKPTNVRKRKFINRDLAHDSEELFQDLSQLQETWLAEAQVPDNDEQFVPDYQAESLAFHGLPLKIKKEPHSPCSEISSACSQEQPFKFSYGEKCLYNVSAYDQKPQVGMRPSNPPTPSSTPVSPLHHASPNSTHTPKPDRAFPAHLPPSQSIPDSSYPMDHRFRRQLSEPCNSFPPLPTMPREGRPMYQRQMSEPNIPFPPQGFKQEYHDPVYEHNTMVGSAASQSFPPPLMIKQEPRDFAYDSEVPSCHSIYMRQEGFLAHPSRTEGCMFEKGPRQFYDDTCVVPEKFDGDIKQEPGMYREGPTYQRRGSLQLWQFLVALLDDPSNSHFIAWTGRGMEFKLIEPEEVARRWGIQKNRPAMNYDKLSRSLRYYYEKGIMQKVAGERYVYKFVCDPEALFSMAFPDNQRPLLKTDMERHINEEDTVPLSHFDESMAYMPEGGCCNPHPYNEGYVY", "details": "protein: recombinant; tags: N-terminal GST; dsDNA, one strand shown", "procedure,_shortened": "as §1"}}}
{"sequence": "TACCGA", "values": [{"measurement": "binding signal", "setting": "FEV", "result": "1.11 fold enrichment (6-mer frequency, TF over GST control)"}, {"measurement": "binding signal", "setting": "ETV5", "result": "1.14 fold enrichment (6-mer frequency, TF over GST control)"}, {"measurement": "binding signal", "setting": "HSF1", "result": "1.21 fold enrichment (6-mer frequency, TF over GST control)"}, {"measurement": "binding signal", "setting": "SPIC", "result": "1.2 fold enrichment (6-mer frequency, TF over GST control)"}, {"measurement": "binding signal", "setting": "ELF4", "result": "1.18 fold enrichment (6-mer frequency, TF over GST control)"}, {"measurement": "binding signal", "setting": "ELK4", "result": "1.12 fold enrichment (6-mer frequency, TF over GST control)"}, {"measurement": "binding signal", "setting": "ETV2", "result": "1.04 fold enrichment (6-mer frequency, TF over GST control)"}, {"measurement": "binding signal", "setting": "ELF3", "result": "1.3 fold enrichment (6-mer frequency, TF over GST control)"}, {"measurement": "binding signal", "setting": "CRX", "result": "1.33 fold enrichment (6-mer frequency, TF over GST control)"}, {"measurement": "binding signal", "setting": "ETV1", "result": "1.24 fold enrichment (6-mer frequency, TF over GST control)"}]}
